The nature of experiment [1]: Wnt pathway potentiators raising nuclear beta-catenin – imaging, WNT3A-conditioned medium, mouse C2C12, NPC library, primary screen (AID 1117326; in the data active = nuclear beta-catenin stimulation mostly above about 4.2%, no sharp cut-off; inactive = mostly below about 10%). The note with it: stronger effect = higher value.
Experiment [2] is described as follows: stimulators of insulin release from INS-1E, primary screen, cell-based, 5 mM glucose, NPC library (AID 1117329;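 active = compound raises insulin release from rat beta cells at 5 mM glucose, no numeric limit stated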). The note with it: rat INS-1E insulin secretion, at 10 µM, stronger effect = higher value.
Experiment [3] can be described thus: growth inhibition of GSK3B-pretreated HCT116 cells – cell-based, CellTiter-Glo, 0.2 to 20 µM (AID 1117336;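 active = compounds lowering colon cancer cell viability after pretreatment blocking the GSK3B kinase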). The note with it: HCT116 viability after GSK3B inhibitor, at 20 µM, stronger effect = higher value. (In ATP-based viability assays light output follows the ATP content of the culture.)
The nature of experiment [4]: inhibition of endothelial tube formation, primary screen, imaging, VEGF stimulated, CD31 staining, tube area, NPC library (AID 1117340;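 active = compound that reduces growth-factor-driven endothelial tube area in a mixed cell culture, no cutoff stated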). The note with it: VEGF-stimulated ADSC/ECFC co-culture, at 10 µM, stronger effect = higher value.
The nature of experiment [5]: GLP1 release stimulators, primary, NCI-H716, NPC library (AID 1117341;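 active = compound raises GLP1 secretion from the human gut endocrine cells, with no numeric limit stated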). The note with it: NCI-H716 cells, at 10 µM, stronger effect = higher value.
Experiment [6] in a line: HCT116 colon cancer cell growth inhibition, primary screen, CellTiter-Glo luminescence, NPC library (AID 1117342;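 active = compounds that lower survival of HCT116 colon cancer cells in the luminescence readout, no numeric limit stated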). The settings on record: at 20 µM (top of the series).
Experiment [7] in a line: reduced SW480 viability measured with CellTiter-Glo, NPC library, primary (AID 1117343;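 active = compounds that lower viability of the colon cancer cells in the luminescence readout, with no numeric limit stated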). The settings on record: CellTiter-Glo luminescence; at 20 µM (top of the series).
Experiment [8] is described as follows: NPC library primary testing for decreased DLD-1 cell viability via CellTiter-Glo (AID 1117346;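 active = compounds that lower survival of DLD-1 colon cancer cells in the luminescence readout, no cutoff given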). The note with it: DLD-1 viability, CellTiter-Glo luminescence; at 20 µM (top of the series).
Experiment [9] can be described thus: EMT-state selective cytotoxicity in co-culture – imaging, PC-3E GFP, TEM4-18 mCherry, primary screen (AID 1345086;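 active = compounds killing one labelled cell type while sparing the other, by normalised counts and ratio limits, not self-fluorescent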;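 as to all read-outs here: cells exposed to compound for 72 h before imaging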;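 as to red/green cell ratio (normalised): normalised mesenchymal count divided by normalised epithelial count so high means epithelial killing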). The settings on record: PC-3E GFP / TEM4-18 mCherry co-culture, imaging cell counts, at 1 µM; for red/green cell ratio (normalised): actives lie on both sides.
For experiment [10], the system named is Aerobactin synthetase IucA (Klebsiella pneumoniae hvKP1). The experiment in a line: IucA enzyme inhibition, primary screen, biochemical, Spectrum library (AID 1346200; call rule not given here;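 also: 100% = wells without compound and 0% = wells lacking enzyme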). The settings on record: malachite green pyrophosphate, A620, at 8 µM, stronger effect = lower value.
The nature of experiment [11]: viability loss with induced miR-34 in A549 – imaging, A549 dox-inducible miR-34, nuclei and caspase counts, primary screen (AID 1347080;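 active = compounds whose cell count with miR-34 switched on is under 0.7 times the count with it off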). The settings on record: A549 miR-34 inducible, Hoechst nuclei count, 48 h.
Experiment [12] has as its target NAD(+) hydrolase SARM1 (Homo sapiens) (UniProt Q6SZW1). The experiment is described as follows: blocking NAD cleavage by SARM1 SAM-TIR – cell lysate, NAD-Glo luminescence (AID 1508614;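 active = compound whose remaining NAD level is above about 45 nM, limit read from the data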;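 also: higher remaining NAD means stronger inhibition of SARM1 NADase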). The note with it: SAM-TIR HEK293T lysate NADase, at 1 µM, stronger effect = higher value.
Experiment [13] in a line: galactose survival enhancers in mitochondrial complex I cybrids – cell-based, galactose medium, ATP luminescence, primary screen (AID 1645843).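 Also: positive z means more ATP and so rescue of galactose-driven cybrid death.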 The settings on record: complex I mutant cybrid cells, 72 h, stronger effect = higher value.
A short description of experiment [14]: P. berghei load reduction in hepatocytes – cell-based, HepG2, luciferase luminescence, HepG2 viability, primary screen (AID 624349; in the data active = parasite load remaining mostly below about 12%, no sharp cut-off; inactive = mostly above about 10%;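 also: 100% = mean of DMSO negative control wells on the same plate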). The settings on record: P. berghei liver stage in HepG2, luciferase luminescence, concentration not given here; parasite load remaining: stronger effect = lower value; viability: measured here: HepG2 viability without parasites.
Experiment [15] in a line: MELAS cybrid and Rieske KO viability enhancers – cell-based, MELAS cybrids, Rieske KO mouse fibroblasts, CellTiter-Glo, primary screen (AID 1508586;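 active = mean z-score across replicates of 1.96 or higher in either the MELAS or the Rieske mutant cell line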;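 also: z relative to plate mean and SD of compound and empty wells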). The note with it: low glucose.
Setting [16] is: measured here: epithelial PC-3E GFP cell survival.
The mark [17] stands for this setting: measured here: mesenchymal TEM4-18 mCherry cell survival.
[18] abbreviates: measured here: total cells without miR-34 induction.
Setting [19] is: measured here: relative caspase fold change +Dox/-Dox.
Where [20] appears, read: measured here: total cells with miR-34 induction, stronger effect = lower value.

Data on five compounds can be found in PubChem BioAssay.

“And” between values parts separate entries of the source, which are not always exact repeats. Equal entries are not always repeated. The source made the active and inactive calls.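 The calls were made as follows, unless noted: active = z-score of at least 1.8 in each of two replicates, scored against plate mean and spread of sample wells; inactive = the rest.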

The viability is the share of living cells, or the viability signal relative to a control.

Chain of NAD(+) hydrolase SARM1 (Homo sapiens) (Q6SZW1 whole entry, looked up): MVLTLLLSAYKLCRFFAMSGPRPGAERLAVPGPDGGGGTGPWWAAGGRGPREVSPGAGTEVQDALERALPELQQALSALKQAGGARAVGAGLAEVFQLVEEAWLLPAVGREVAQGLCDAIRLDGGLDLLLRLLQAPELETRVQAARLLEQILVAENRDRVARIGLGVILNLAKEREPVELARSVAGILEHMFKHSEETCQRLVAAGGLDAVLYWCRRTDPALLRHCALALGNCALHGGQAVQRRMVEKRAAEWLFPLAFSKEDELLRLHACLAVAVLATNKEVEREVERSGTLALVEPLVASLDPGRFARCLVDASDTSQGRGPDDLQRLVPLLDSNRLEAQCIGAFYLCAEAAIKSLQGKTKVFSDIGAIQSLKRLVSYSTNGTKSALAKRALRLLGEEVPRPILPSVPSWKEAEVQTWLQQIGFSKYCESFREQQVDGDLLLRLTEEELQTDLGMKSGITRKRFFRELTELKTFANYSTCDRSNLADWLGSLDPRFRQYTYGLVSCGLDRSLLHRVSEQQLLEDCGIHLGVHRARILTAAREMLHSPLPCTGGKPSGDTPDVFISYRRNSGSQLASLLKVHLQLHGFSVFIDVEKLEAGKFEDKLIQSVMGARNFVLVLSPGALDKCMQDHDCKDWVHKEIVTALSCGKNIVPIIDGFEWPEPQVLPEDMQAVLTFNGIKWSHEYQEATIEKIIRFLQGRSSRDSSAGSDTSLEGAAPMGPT

Consider `NN=C(N)N`, for which the nuclear beta-catenin stimulation in [1] (at 10 µM) is 0.8% (inactive); in [1] (stimulation, at 2 µM) it was 6.5%. In addition, the insulin secretion stimulation in experiment [2] was 1.9% (inactive). The viability decrease in [3] was -34.7% (inactive). In addition, the tube area decrease in [4] is -0.5% (inactive). Further, the GLP1 secretion stimulation in [5] was -3.5% (inactive). The inhibition of viability in experiment [6] is 0.63% (inactive). Further, the viability decrease (inhibition) is 20.2% (inactive) in experiment [7] and -6% (inactive) in [8]. The red/green cell ratio (normalised) in [9] (counts scaled to control wells, 1 = unselective) is 0.96 (inactive) and 0.91 (inactive). Also, the normalised cell number in experiment [9] (setting [16]) is 1.02 and 1.25; in [9] (setting [17]), 0.98 and 1.14. For the same compound, in experiment [10], the activity remaining is 107% (inactive). For the same compound, the cell count in [11] (setting [18]) was 10500 and 9550 and 9270. For the same compound, the remaining NAD in [12] was 10 nM (inactive). The z-score in [13] is 0.575 (inactive) and 0.155 (inactive) and 0.34 (inactive).

Consider `CN1C(=O)CN=C(c2ccccc2)c2cc([N+](=O)[O-])ccc21`, for which the parasite load remaining in [14] was 83.1% (inactive). This compound showed a viability in experiment [14] of 68.8%. For the same compound, the nuclear beta-catenin stimulation in [1] (at 10 µM) is 0.5% (inactive); in [1] (stimulation, at 2 µM) it was 0.9%. In [2], the insulin secretion stimulation was -0.2% (inactive). The viability decrease in experiment [3] is -4.25% (inactive). For the same compound, the tube area decrease in experiment [4] was -18.8% (inactive). Besides, the GLP1 secretion stimulation in experiment [5] is 3.3% (inactive). The inhibition of viability in experiment [6] was -16.9% (inactive). For the same compound, the viability decrease (inhibition) in [7] is 18.1% (inactive); in [8] it was 1.05% (inactive). Moreover, the fold change in experiment [11] (stronger effect = lower value) is 0.947 (inactive); in [11] (setting [19]) it was 1.19. Besides, the cell count in experiment [11] (setting [20]) was determined as 9100; in experiment [11] (setting [18]), 9610. For the same compound, in [13], the z-score was 0.65 (inactive).

For the compound `CC1(C)C(C=C(Cl)Cl)C1C(=O)OC(C#N)c1cccc(Oc2ccccc2)c1` (centres undefined), the nuclear beta-catenin stimulation in experiment [1] (at 10 µM) is 0.7% (inactive); in [1] (stimulation, at 2 µM), -1%. Moreover, the insulin secretion stimulation in experiment [2] was 8.1% (inactive). Also, in experiment [3], the viability decrease was 1.2% (inactive). Also, the tube area decrease in [4] was -7.9% (inactive). Besides, the GLP1 secretion stimulation in [5] is 4.4% (inactive). Moreover, the inhibition of viability in experiment [6] is 40.5% (inactive). The viability decrease (inhibition) in experiment [7] was 27.7% (inactive); in experiment [8], 23.2% (active). For the same compound, in experiment [9], the red/green cell ratio (normalised) is 0.82 (inactive). The results for the normalised cell number in experiment [9] (setting [16]) and in experiment [9] (setting [17]) were 1.16 and 0.96, respectively. Besides, the fold change is 0.936 (inactive) and 0.968 (inactive) in experiment [11] (stronger effect = lower value); 1.17 and 1.27 in [11] (setting [19]). Besides, the cell count in experiment [11] (setting [20]) was 7700 and 5600; in experiment [11] (setting [18]), 8230 and 5790. The remaining NAD in [12] was 10 nM (inactive).

With `c1ccc2c(c1)OCC(C1=NCCN1)O2` (centres undefined), the parasite load remaining in experiment [14] was 48.2% (inactive) and 42.6% (inactive). Also, the viability in [14] was 92.9% and 100%. The nuclear beta-catenin stimulation in experiment [1] (at 10 µM) is 5.9% (inactive); in experiment [1] (stimulation, at 2 µM), -1.4%. Besides, the insulin secretion stimulation in experiment [2] is 2.3% (inactive). In addition, the viability decrease in experiment [3] was 14.1% (inactive). Further, the tube area decrease in [4] is -4.8% (inactive). In addition, the GLP1 secretion stimulation in [5] was 0.1% (inactive). In experiment [6], the inhibition of viability was 17.5% (inactive). The values for the viability decrease (inhibition) in [7] and in [8] were 33.2% (inactive) and -3.9% (inactive), respectively. In addition, the red/green cell ratio (normalised) in [9] is 0.85 (inactive). In addition, the normalised cell number in [9] (setting [16]) is 1.22; in experiment [9] (setting [17]), 1.03. The z-score was 0.698 (inactive) and 0.759 (inactive) in experiment [15] (MELAS cybrid survival, CellTiter-Glo 48 h, stronger effect = higher value); -0.433 and -0.198 in [15] (Rieske KO mouse fibroblast survival, CellTiter-Glo 72 h); -1 (inactive) and -0.91 (inactive) and -1.57 (inactive) in [13]. Further, the remaining NAD in experiment [12] is 10 nM (inactive).

On to `c1ccc(N2CCNCC2)cc1`, for which the nuclear beta-catenin stimulation is 0.1% (inactive) in [1] (at 10 µM) and -0.6% in experiment [1] (stimulation, at 2 µM). In addition, the insulin secretion stimulation in [2] was 3.1% (inactive). Besides, the viability decrease in experiment [3] is 3.7% (inactive). Further, the tube area decrease in experiment [4] is -2.6% (inactive). Further, in experiment [5], the GLP1 secretion stimulation is -0.5% (inactive). Besides, the inhibition of viability in experiment [6] was 10.5% (inactive). The viability decrease (inhibition) in experiment [7] was 0.3% (inactive); in experiment [8], -5.9% (inactive). In addition, the red/green cell ratio (normalised) in experiment [9] was 1.17 (inactive). The normalised cell number in [9] (setting [16]) amounted to 0.95; in experiment [9] (setting [17]) it was 1.12.
